For assay [1], the target named is Glutathione peroxidase 1 (Homo sapiens) (UniProt P07203). In words: Primary qHTS Assay for Inhibitors of Recombinant Selenoprotein Glutathione Peroxidase 1 (GPX1) (AID 1845191). Further: nearly all actives have a fitted effect of over 65% in size. On activity, negative = inhibition: on the % scale 0 is the no-effect control and ±100 the full control effect. The essentials: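 10 nM GPX1 + cpd, 30 min RT; start w/ 1 mM GSH, 0.5 mM cumene hydroperoxide, 0.5 mM NADPH, 100 nM GR, 0.01% BSA; buffer 50 mM Tris-HCl pH 7.5, 2 mM EDTA, 150 mM NaCl; Fl 340/450, 0 & 15 min.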

Assay [2] addresses Phospholipid hydroperoxide glutathione peroxidase GPX4 (Homo sapiens) (UniProt P36969). In words: Primary qHTS Assay for Inhibitors of Recombinant Selenoprotein Glutathione Peroxidase 4 (GPX4) (AID 1845192). Further: nearly all actives have a fitted effect of over 65% in size. On activity change, negative = inhibition: series mostly up to about 50 µM; on the % scale 0 is the no-effect control and ±100 the full control effect. The essentials: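 NADPH consumption, followed by fluorescence at 340/450 nm between 0 and 15 min, reports GPX4 activity via coupled glutathione reductase (100 nM). Enzyme 200 nM was pre-exposed to compound 30 min; 0.5 mM cumene hydroperoxide and 1 mM GSH served as substrates.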

Assay [3] deals with Luciferin 4-monooxygenase (Photinus pyralis) (UniProt P08659). The assay is described as follows: Primary firefly luciferase (FLuc) qHTS assay for identification of artifact compounds. (AID 1845220). Further: nearly all actives have a fitted effect of over 60% in size. Further: potency means the concentration at half of the fitted maximal effect.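 On activity change, negative = inhibition: series mostly up to about 54 µM; plate controls were DMSO vehicle for no effect and no enzyme for full effect.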 The essentials: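 Cell-free, 1536-well qHTS. Buffer pH 7.6 with 0.01% Tween-20 and 0.05% BSA; 10 uM D-luciferin, 10 uM ATP; 10 nM P. pyralis luciferase; luminescence after 5 min.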

Values without a mark were called inactive. Results filed as inconclusive are left out. Calls of active or inactive are those of the source. The call rests on the fitted dose curve; in most records, active means well fitted inhibition curve with a large enough effect; inconclusive means small, poorly fitted or top-dose-only effect; inactive means flat fitted curve, though single readings scatter. Where a SMILES comes first, the peptide text is derived from it. [ ]: non-standard residue; d: D form.

Sequence of Glutathione peroxidase 1 (Homo sapiens) (P07203 whole entry, looked up): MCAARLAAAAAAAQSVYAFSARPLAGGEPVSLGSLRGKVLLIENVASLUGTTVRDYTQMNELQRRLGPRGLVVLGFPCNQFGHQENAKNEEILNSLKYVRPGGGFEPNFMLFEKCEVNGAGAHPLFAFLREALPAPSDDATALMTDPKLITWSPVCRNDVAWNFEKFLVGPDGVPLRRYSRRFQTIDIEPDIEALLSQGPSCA
Sequence of Phospholipid hydroperoxide glutathione peroxidase GPX4 (Homo sapiens) (P36969 whole entry, looked up): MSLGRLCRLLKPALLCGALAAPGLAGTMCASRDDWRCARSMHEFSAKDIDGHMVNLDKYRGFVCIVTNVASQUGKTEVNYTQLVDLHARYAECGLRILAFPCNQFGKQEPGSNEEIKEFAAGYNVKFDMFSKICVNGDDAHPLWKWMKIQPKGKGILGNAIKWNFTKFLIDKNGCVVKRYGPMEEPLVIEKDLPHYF

As for `Cc1nn(C)c(COc2ccc(N3CCN(S(=O)(=O)N(C)C)CC3)cc2)c1-c1cccc2c(CCCOc3cccc4ccccc34)c(C(=O)O)n(CCN3CCOCC3)c12`, the Potency entry in assay [1], in assay [2] and in assay [3] was “inactive” in each case.
With `C=C1C[C@]23C[C@H]1CC[C@H]2[C@]1(C)CCC[C@@]2(CO)C(=O)O[C@H]([C@H]21)[C@@H]3O`, the Potency result in assay [1], in assay [2] and in assay [3] was “inactive” in each case.
For the compound `COc1ccc(C2=CC(=O)OC2Cc2ccc(O)cc2)c(O)c1` (configuration not stated), the Potency entry in assay [1], in assay [2] and in assay [3] was “inactive” each time.
Take `CC(=O)c1cnc2ccc(-c3cc(Cl)c(O)c(Cl)c3)nc2c1NC1CCC(CN(C)C)CC1` (configuration not stated): the activity, negative = inhibition in assay [1] was 2.12% [at 9.52 µM]. Besides, the activity change, negative = inhibition in assay [2] is 17.1% [at 9.73 µM]; in assay [3], 2.41% [at 11.6 µM].
In the case of `Cn1ccnc1CCOC(c1cc2nccc(C(=O)O)c2[nH]1)c1ccccc1Cl` (configuration not stated), the Potency entry in assay [1], in assay [2] and in assay [3] was “inactive” throughout.
In the case of `CC(C)[C@@H](C)/C=C/[C@@H](C)[C@H]1CC[C@H]2C3=CC=C4C[C@@H](O)CC[C@]4(C)[C@H]3CC[C@]12C`, the Potency entry in assay [1], in assay [2] and in assay [3] was “inactive” in each case.
With `COc1cc(COC2OC(CO)C(O)C(O)C2O)cc(OC)c1O` (configuration not stated), the Potency result in assay [1], in assay [2] and in assay [3] was “inactive” each time.
On to `O=C(/C=C/c1ccc(O)c(O)c1)OCc1ccccc1O[C@@H]1O[C@H](CO)[C@@H](O)[C@H](O)[C@H]1O`, for which the Potency entry in assay [1], in assay [2] and in assay [3] was “inactive” throughout.
Regarding `C=C1CCC2C(C)(C(=O)O)CC(O)CC2(C)C1CC/C(C)=C/C(=O)O` (configuration not stated), the Potency result in assay [1], in assay [2] and in assay [3] was “inactive” each time.
`CC1NC(=O)C(Cc2c[nH]c3ccccc23)NC1=O` (configuration not stated): the Potency entry in assay [1], in assay [2] and in assay [3] was “inactive” each time.
`CC(=O)N[C@H](Cc1ccc(O)cc1)C(=O)N[C@H](CCCN=C(N)N)C(=O)N[C@H](Cc1ccccc1)C(N)=O` (Ac-[dY]-[dR]-[dF]-NH2): the Potency result in assay [1], in assay [2] and in assay [3] was “inactive” throughout.
In the case of `O=C(NCc1ccc(OC(F)(F)F)cc1)C1c2ccccc2C(=O)N1C1CCOCC1` (configuration not stated), the Potency entry in assay [1], in assay [2] and in assay [3] was “inactive” throughout.
Turning to `C/C=C/C=C/C(CC(=O)O)Nc1ccc(C=O)cc1` (configuration not stated), the Potency entry in assay [1] and in assay [2] was “inactive” each time. Moreover, the Potency in assay [3] is 23.9 µM (active).
`OCc1ccccc1O[C@@H]1O[C@H](CO)[C@@H](O)[C@H](O)[C@H]1O`: the Potency entry in assay [1], in assay [2] and in assay [3] was “inactive” each time.
`C[C@@H]1CC[C@H]2C(C)(C)[C@H](O)[C@H](O)C[C@]2(C)[C@@]12Cc1c(O)cc3c(c1O2)CNC3=O`: the Potency result in assay [1], in assay [2] and in assay [3] was “inactive” each time.
With `CCNC(=O)[C@H]1O[C@H](n2cnc3c(NCC(c4ccccc4)c4ccccc4)nc(C(=O)NCCNC(=O)NC4CCN(c5ccccn5)CC4)nc32)[C@H](O)[C@@H]1O`, the Potency entry in assay [1], in assay [2] and in assay [3] was “inactive” each time.
For `C[C@]12C=CC(=O)C=C1CC[C@@H]1[C@@H]2[C@@H](O)C[C@@]2(C)[C@H]1CC[C@]2(O)C(=O)COC(=O)CCC(=O)O`, the Potency entry in assay [1], in assay [2] and in assay [3] was “inactive” throughout.
As for `C(#Cc1cccc(CN2CCOCC2)c1)CCN1CCCCC1`, the Potency entry in assay [1], in assay [2] and in assay [3] was “inactive” throughout.
For the compound `C=C1CC23CC1(O)CCC2C1=CC2OC(=O)C(C)(C2O)C1C3C(=O)O` (configuration not stated), the Potency entry in assay [1], in assay [2] and in assay [3] was “inactive” each time.
For `COc1cc(N2CCC(O)CC2)ccc1Nc1cc(Nc2ccccc2S(=O)(=O)C(C)C)c2cc[nH]c2n1`, the Potency result in assay [1], in assay [2] and in assay [3] was “inactive” each time.
Take `Nc1ccn([C@@H]2C(F)=C(CO)[C@@H](O)[C@H]2O)c(=O)n1`: the Potency result in assay [1], in assay [2] and in assay [3] was “inactive” throughout.
For the compound `Cc1c(N2C(=O)c3ccc(C(=O)O)cc3C2=O)c(=O)n(-c2ccccc2)n1C`, the Potency result in assay [1], in assay [2] and in assay [3] was “inactive” throughout.
Consider `O=c1c2ccccc2nc2n1CCC2O` (configuration not stated), for which the Potency result in assay [1], in assay [2] and in assay [3] was “inactive” each time.
As to `COc1ccccc1-n1c(SCC(=O)Nc2nc3ccc(C)cc3s2)nc2c(c1=O)SCC2`, the Potency result in assay [1], in assay [2] and in assay [3] was “inactive” throughout.

The record behind these values is PubChem BioAssay (NCATS).
